Results from PubChem BioAssay AID1159580 (chemical genetic matrix, 2015).
Hit rate of the full screen: of about 5,500 compounds, about 2,000 (36%) were called active. Inconclusive results (about 18%) are left out. Rule as the data show it: active = normalized growth mostly below about 0.91 (no sharp cut-off); inconclusive = no clear call, values can overlap the other calls; inactive = mostly above about 0.92. This is one part of the list.

Test: chemical genetic growth profiling, strain panel (AID 1159580);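 also: tested at 20 µM; growth read once vehicle control cultures reached saturation at 30 °C; 1 = growth at the plate median or of vehicle wells; lower values mean less growth of the strain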
Details: growth OD

Measured: normalized growth

C/C=C1\[C@H]2C=C(C)C[C@]1(N)c1ccc(=O)[nH]c1C2
inactive: S. cerevisiae deletion strains, locus YJR075W, strain HOC1, active compounds read low 0.997 | S. cerevisiae deletion strains, locus YKL009W, strain mrt4, active compounds read low 1.01 | S. cerevisiae deletion strains, locus YKL068W, active compounds read low 1.01 | S. cerevisiae deletion strains, locus YKL085W, strain MDH1 (second series), active compounds read low 1 | S. cerevisiae deletion strains, locus YKL085W, strain MDH1, active compounds read low 1 | S. cerevisiae deletion strains, locus YKL160W, strain elf1, active compounds read low 0.989 | S. cerevisiae deletion strains, locus YKL190W, strain CNB1, active compounds read low 1.01 | S. cerevisiae deletion strains, locus YKR001C, strain vps1, active compounds read low 1.03 | S. cerevisiae deletion strains, locus YKR026C, strain gcn3, active compounds read low 1.02 | S. cerevisiae deletion strains, locus YKR091W, strain srl3, active compounds read low 1.02 | S. cerevisiae deletion strains, locus YLL001W, strain dnm1, active compounds read low 1.02 | S. cerevisiae deletion strains, locus YLL026W, active compounds read low 1.01 | S. cerevisiae deletion strains, locus YLL041C, strain sdh2, active compounds read low 1.02 | S. cerevisiae deletion strains, locus YLR027C, strain aat2, active compounds read low 1.02 | S. cerevisiae deletion strains, locus YLR039C, strain RIC1, active compounds read low 1.05 | S. cerevisiae deletion strains, locus YLR058C, strain SHM2, active compounds read low 1.01 | S. cerevisiae deletion strains, locus YLR102C, strain apc9, active compounds read low 1.02 | S. cerevisiae deletion strains, locus YLR113W, strain HOG1, active compounds read low 1.01 | S. cerevisiae deletion strains, locus YLR221C, strain rsa3, active compounds read low 1.01 | S. cerevisiae deletion strains, locus YLR258W, strain gsy2, active compounds read low 1.03 | S. cerevisiae deletion strains, locus YLR262C, strain YPT6 (second series), active compounds read low 1.01 | S. cerevisiae deletion strains, locus YLR262C, strain YPT6, active compounds read low 1.05 | S. cerevisiae deletion strains, locus YLR268W, strain sec22, active compounds read low 0.992 | S. cerevisiae deletion strains, locus YLR320W, strain mms22, active compounds read low 1.04 | S. cerevisiae deletion strains, locus YLR330W, strain CHS5, active compounds read low 1.01 | S. cerevisiae deletion strains, locus YLR342W, strain FKS1 (second series), active compounds read low 1.04 | S. cerevisiae deletion strains, locus YLR342W, strain FKS1, active compounds read low 1.02 | S. cerevisiae deletion strains, locus YLR357W, strain rsc2, active compounds read low 1.06 | S. cerevisiae deletion strains, locus YLR370C, strain arc18, active compounds read low 1.02 | S. cerevisiae deletion strains, locus YLR371W, strain rom2, active compounds read low 1.01 | S. cerevisiae deletion strains, locus YLR384C, strain iki3, active compounds read low 1.02 | S. cerevisiae deletion strains, locus YLR418C, strain cdc73, active compounds read low 1.02 | S. cerevisiae deletion strains, locus YML016C, strain PPZ1, active compounds read low 1 | S. cerevisiae deletion strains, locus YML032C, strain rad52, active compounds read low 1.01 | S. cerevisiae deletion strains, locus YML120C, strain ndi1, active compounds read low 1.02 | S. cerevisiae deletion strains, locus YML124C, strain tub3, active compounds read low 1.01 | S. cerevisiae deletion strains, locus YMR058W, strain fet3, active compounds read low 1.02 | S. cerevisiae deletion strains, locus YMR078C, strain ctf18, active compounds read low 1.02 | S. cerevisiae deletion strains, locus YMR125W, strain sto1, active compounds read low 1.03 | S. cerevisiae deletion strains, locus YMR129W, active compounds read low 1.03 | S. cerevisiae deletion strains, locus YMR205C, strain PFK2, active compounds read low 1.07 | S. cerevisiae deletion strains, locus YMR223W, strain ubp8, active compounds read low 1.03 | S. cerevisiae deletion strains, locus YMR231W, strain pep5, active compounds read low 1.02 | S. cerevisiae deletion strains, locus YMR263W, strain SAP30, active compounds read low 1 | S. cerevisiae deletion strains, locus YMR307W, strain GAS1, active compounds read low 1.02 | S. cerevisiae deletion strains, locus YNL067W, strain RPL9B, active compounds read low 1 | S. cerevisiae deletion strains, locus YNL071W, strain lat1, active compounds read low 1.02 | S. cerevisiae deletion strains, locus YNL128W, strain TEP1, active compounds read low 1.02 | S. cerevisiae deletion strains, locus YNL153C, strain GIM3, active compounds read low 1 | S. cerevisiae deletion strains, locus YNL183C, strain NPR1, active compounds read low 0.956 | S. cerevisiae deletion strains, locus YNL209W, strain ssb2, active compounds read low 1.02 | S. cerevisiae deletion strains, locus YNL233W, strain BNI4, active compounds read low 0.983 | S. cerevisiae deletion strains, locus YNL248C, strain rpa49, active compounds read low 1.01 | S. cerevisiae deletion strains, locus YNL250W, strain rad50, active compounds read low 1.01 | S. cerevisiae deletion strains, locus YNL271C, strain bni1, active compounds read low 1.02 | S. cerevisiae deletion strains, locus YNL298W, strain CLA4, active compounds read low 1.02 | S. cerevisiae deletion strains, locus YNL307C, strain MCK1, active compounds read low 1.02 | S. cerevisiae deletion strains, locus YNL322C, strain KRE1 (second series), active compounds read low 1.01 | S. cerevisiae deletion strains, locus YNL322C, strain KRE1, active compounds read low 1.01 | S. cerevisiae deletion strains, locus YNR049C, strain mso1, active compounds read low 1.03 | S. cerevisiae deletion strains, locus YNR052C, strain pop2, active compounds read low 1.02 | S. cerevisiae deletion strains, locus YOL006C, strain TOP1, active compounds read low 1.05 | S. cerevisiae deletion strains, locus YOL012C, strain htz1 0.803 | S. cerevisiae deletion strains, locus YOL147C, strain pex11, active compounds read low 1.01 | S. cerevisiae deletion strains, locus YOR001W, strain rrp6, active compounds read low 1 | S. cerevisiae deletion strains, locus YOR061W, strain CKA2, active compounds read low 1.02 | S. cerevisiae deletion strains, locus YOR069W, strain VPS5, active compounds read low 1.01 | S. cerevisiae deletion strains, locus YOR070C, strain gyp1, active compounds read low 1.02 | S. cerevisiae deletion strains, locus YOR080W, strain dia2, active compounds read low 1.02 | S. cerevisiae deletion strains, locus YOR083W, strain WHI5, active compounds read low 0.992 | S. cerevisiae deletion strains, locus YOR106W, strain vam3, active compounds read low 1.01 | S. cerevisiae deletion strains, locus YOR136W, strain idh2, active compounds read low 1.02 | S. cerevisiae deletion strains, locus YOR144C, strain elg1, active compounds read low 1.01 | S. cerevisiae deletion strains, locus YOR184W, strain ser1, active compounds read low 1.04 | S. cerevisiae deletion strains, locus YOR231W, strain MKK1, active compounds read low 1.01 | S. cerevisiae deletion strains, locus YOR265W, strain rbl2, active compounds read low 1.02 | S. cerevisiae deletion strains, locus YOR270C, strain vph1, active compounds read low 1.02 | S. cerevisiae deletion strains, locus YOR290C, strain snf2, active compounds read low 1.01 | S. cerevisiae deletion strains, locus YOR316C, strain cot1, active compounds read low 1.01 | S. cerevisiae deletion strains, locus YPL051W, strain arl3, active compounds read low 0.996 | S. cerevisiae deletion strains, locus YPL055C, strain LGE1, active compounds read low 1.02 | S. cerevisiae deletion strains, locus YPL078C, strain atp4, active compounds read low 0.991 | S. cerevisiae deletion strains, locus YPL106C, strain sse1, active compounds read low 1.06 | S. cerevisiae deletion strains, locus YPL240C, strain hsp82, active compounds read low 1.03 | S. cerevisiae deletion strains, locus YPL241C, strain CIN2, active compounds read low 1.01 | S. cerevisiae deletion strains, locus YPL256C, strain CLN2, active compounds read low 0.99 | S. cerevisiae deletion strains, locus YPR119W, strain clb2, active compounds read low 1.01 | S. cerevisiae deletion strains, locus YPR141C, strain kar3, active compounds read low 1.01 | S. cerevisiae deletion strains, locus YPR163C, strain tif3, active compounds read low 1.02 | S. cerevisiae deletion strains, locus YPR167C, strain met16, active compounds read low 1.01 | S. cerevisiae deletion strains, strain wtn01, active compounds read low 1.01 | S. cerevisiae strains, strain wild type, active compounds read low 1.02
